Inconclusive results are not listed. The source made the active and inactive calls. Calls come from the whole dose curve; as a rule, active = well fitted inhibition curve with a large enough effect; inconclusive = small, poorly fitted or top-dose-only effect; inactive = flat fitted curve, though single readings scatter.
target: Calcium and integrin-binding protein 1 (Homo sapiens) (UniProt Q99828); assay: Primary qHTS for Identification of Calcium Integrin Binding Protein 1 (CIB1) Competitor (AID 1508620); details: CIB1-GST / FITC-alphaIIb peptide fluorescence polarization; series mostly up to 114 µM; activity change, negative = inhibition: at the top concentration;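 for activity change, negative = inhibition: GST tagged CIB1 binding a fluorescein labelled alphaIIb integrin peptide tracer; top concentration of the series differs between compounds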
Sequence (Q99828 whole entry, looked up): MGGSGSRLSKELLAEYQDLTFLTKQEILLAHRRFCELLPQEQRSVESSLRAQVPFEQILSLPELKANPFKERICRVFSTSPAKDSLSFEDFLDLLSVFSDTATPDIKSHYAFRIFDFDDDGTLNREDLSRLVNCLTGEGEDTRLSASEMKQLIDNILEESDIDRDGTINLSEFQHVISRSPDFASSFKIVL
How it was run: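 Fluorescence polarization competition: CIB1-GST (1 uM final) preincubated with compound 15 min at room temperature, then FITC-labeled alphaIIb peptide (100 nM final) added for another 15 min. Polarization read at Ex 480/Em 540.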
% is set by controls: 0 for no effect and ±100 for the full control effect; potency is the fitted concentration of half-maximal effect.

SMILES | activity change, negative = inhibition | Potency
CCC(C)/C=C(C)/C=C/C1=CC2=C(Cl)C(=O)C(C)(OC(C)=O)C(=O)C2(O)C(OC)O1 (centres undefined) | 59.4% [at 57.7 µM] (inactive) | 
Cc1cc(OCCCS(C)(=O)=O)cc(C)c1-c1cccc(COc2ccc3c(c2)OCC3CC(=O)O)c1 (centres undefined) | -7.14% (inactive) | 
C/C1=C\CCC2=CC(OC2=O)C(C)(C)/C=C/C1=O (centres undefined) | 0.908% (inactive) | 
CC(=O)O[C@@H]1CC2C(C)(C)C(=O)C=C[C@]2(C)C2CC[C@@]3(C)[C@H](c4ccoc4)OC(=O)[C@H]4O[C@]43[C@@]21C (some centres undefined) | -6.99% [at 57.7 µM] (inactive) | 
CCN(c1cc(-c2ccc(CN3CCOCC3)cc2)cc(C(=O)NCc2c(C)cc(C)[nH]c2=O)c1C)C1CCOCC1 | -0.525% (inactive) | 
CC1CCCC[C@H]2C(=O)C=C[C@H](O)[C@@H]2CC(=O)O1 (some centres undefined) |  | 28.2 µM (active)
C/C(=C\CO[C@@H]1O[C@H](CO[C@H]2OC[C@](O)(CO)[C@H]2O)[C@@H](O)[C@H](O)[C@H]1O)C(C)(C)O | 5.11% [at 57.7 µM] (inactive) | 
C[C@H](Oc1cc(-c2cnn(C3CCNCC3)c2)cnc1N)c1c(Cl)ccc(F)c1Cl | -4% (inactive) | 
FC(F)(F)c1ccc(CNc2ccc(Cc3c[nH]c4ncc(Cl)cc34)cn2)cn1 | -2.94% [at 57.7 µM] (inactive) | 
CO[C@@H]1[C@H](O)CCC2(CO2)[C@H]1[C@@]1(C)O[C@@H]1CC=C(C)C (some centres undefined) | 5.72% (inactive) | 
C=C1CC[C@@H]2[C@](C)(CO)[C@H](O)CC[C@@]2(C)[C@@H]1C/C=C1/C(=O)OCC1OC(=O)/C(=C/CO)C(O)C[C@@H]1C(=C)CC[C@@H]2[C@](C)(CO)[C@H](O)CC[C@]21C (some centres undefined) | 2.76% [at 30.2 µM] (inactive) | 
C=C(C(=O)O[C@H]1C/C(C)=C/CC/C(CO)=C/[C@H]2OC(=O)C(=C)[C@H]12)C(O)CO (some centres undefined) | -17.1% [at 57.7 µM] (inactive) | 
C=C[C@@]1(C)C=C2C(=O)C(O)=C3[C@](C)(C(=O)O)CC[C@@H]4C[C@]34[C@]2(O)C(=O)C1 | -10.9% [at 57.7 µM] (inactive) | 
CC(=O)O[C@H]1C[C@@](O)(C(C)C)[C@@H]2[C@@H](OC(=O)c3ccc(O)cc3)CC(C)=CC[C@@]12C | -5% [at 57.7 µM] (inactive) | 
C=CC(=O)N1CC(N2CCN(C(=O)CNc3cc(C4CC4)c(Cl)cc3O)CC2)C1 | -9.29% (inactive) | 
Cn1cc(C2=C(c3coc4ccccc34)C(=O)NC2=O)c2cc(Br)ccc21 | 5.88% (inactive) | 
CC(=O)O[C@@H]1[C@@H](OC(C)=O)[C@H](C)O[C@@H](O[C@H]2[C@@H]3C=CO[C@@H](O[C@@H]4O[C@H](CO)[C@@H](O)[C@H](O)[C@H]4O)[C@@H]3[C@@]3(CO)O[C@@H]23)[C@@H]1OC(=O)/C=C/c1ccccc1 | 1.31% [at 30.2 µM] (inactive) | 
COc1cc(-n2cnc3cc(-c4ccc(Cl)cc4)sc3c2=O)ccc1OCCN1CCCC1 | 5.32% (inactive) | 
O=C(Nc1nnc(-c2ccc3c(c2)OCCO3)o1)C1CCCCC1 | 0.958% (inactive) | 
CC(=O)OC1CC2(C)C(CCC(C)C23Cc2c(O)cc(CO)c(C=O)c2O3)C(C)(C)C1O (centres undefined) | 1.28% [at 57.7 µM] (inactive) | 

SMILES | activity change, negative = inhibition | Potency
COCc1c(Cl)ccc2c1CC[C@H]2c1ncc[nH]1 | -3.41% (inactive) | 
CC(=O)O[C@@H]1CC[C@@]2(C)C(CC[C@]3(C)C2[C@H](O)C=C2[C@H]4[C@@H](C)[C@H](C)CC[C@]4(C)CC[C@]23C)[C@@]1(C)C(=O)O (some centres undefined) | -10.1% [at 57.7 µM] (inactive) | 
O=C(O)C1=CO[C@@H](O[C@@H]2O[C@H](CO)[C@@H](O)[C@H](O)[C@H]2O)[C@@H]2C(CO)=CC[C@H]12 | 3.35% [at 57.7 µM] (inactive) | 
C=C(COC(=O)C(O)C(O)CN)C12OC1C1(C)C(=CC2=O)C(O)C(O)CC1C (centres undefined) | -10.7% [at 57.7 µM] (inactive) | 
C[C@@H]1O[C@@H](O[C@H]2[C@H](OC(=O)[C@]34CCC(C)(C)C[C@H]3C3=CCC5[C@@]6(C)C[C@H](O)[C@H](O[C@@H]7O[C@H](C(=O)O)[C@@H](O)[C@H](O)[C@H]7O)[C@@](C)(CO)C6[C@H](O)C[C@@]5(C)[C@]3(C)C[C@H]4O)O[C@@H](CO)[C@@H]2O)[C@H](O)[C@H](O)[C@H]1O[C@@H]1OC[C@@H](O)[C@H](O[C@H]2OC[C@](O)(CO)[C@H]2O)[C@H]1O (some centres undefined) | 1.16% [at 12.4 µM] (inactive) | 
C=C1CCC2C(C)(C(=O)O)CCCC2(C)C1CCC1=CCOC1=O (centres undefined) | -4.32% [at 57.7 µM] (inactive) | 
COCC(c1ccc(C(F)(F)F)cc1)N1CCN(C2(C)CCN(C(=O)c3c(C)ncnc3C)CC2)CC1C (centres undefined) | 6.04% (inactive) | 
COc1ccc(C2=NC(c3ccc(Cl)cc3)C(c3ccc(Cl)cc3)N2C(=O)N2CCNC(=O)C2)c(OC(C)C)c1 (centres undefined) | -10.8% (inactive) | 
CCCc1cc(C)[nH]c(=O)c1CNC(=O)c1cc(-c2ccc(N3CCN(C(C)C)CC3)nc2)cc2c1cnn2C(C)C | 1.56% (inactive) | 
C=C1C(=O)OC2C3=C(C)C(=O)CC3C(C)CC(O)C12 (centres undefined) | -5.59% (inactive) | 
CC1(C=O)CCCC2(C)C1CCC13CC(CO)C(CCC12)C3 (centres undefined) | 1.85% (inactive) | 
CN1CC[C@@H](c2c(O)cc(O)c3c(=O)cc(-c4ccc(C(F)(F)F)cc4Cl)oc23)[C@@H]1CO | -14.2% (inactive) | 
C[C@@]12C(=O)N(c3ccc(C(=O)Nc4cccc5cccnc45)cc3)C(=O)[C@@H]1[C@@H]1C=C[C@H]2C1 | -3.97% (inactive) | 
Cc1c(C(=O)Nc2ccc(N3CCC(N4CCOCC4)CC3)c(C#N)c2)cnn1-c1ccc(Cl)cc1 | -2.81% (inactive) | 
C=C1C(=O)OC2CC3(C)C(O)C(=O)C=C(C)C3CC12 (centres undefined) | -7.88% (inactive) | 
Nc1cccc(CNC(=O)c2ccc(Oc3ccc(OCc4cccc(F)c4)cc3)nc2)c1 | 0.522% (inactive) | 
C=C1C(=O)O[C@@H]2C=C(COC(C)=O)CC/C=C(\CO)CC[C@@H]12 | -0.843% [at 57.7 µM] (inactive) | 
C[C@@H]1O[C@@H](O[C@H]2[C@@H]3C=CO[C@@H](O[C@@H]4O[C@H](CO)[C@@H](O)[C@H](O)[C@H]4O)[C@@H]3[C@@]3(CO)O[C@@H]23)[C@H](O)[C@H](OC(=O)/C=C/c2ccccc2)[C@H]1O | -7.98% [at 30.2 µM] (inactive) | 
C/C1=C/CCC2=CC(OC2=O)C(C)(C)/C=C/C1=O (centres undefined) | 3.73% (inactive) | 

From PubChem BioAssay (NCATS)
